POLB inh – inhibitors of human DNA polymerase beta; Pol beta primer extension/strand displacement, fluorescence kinetic; Potency, µM (titrated, usually from 114 µM), without a hit: at the top dose activity change, negative = inhibition, usual class: inhibitors; AID 485314; P06746; actives 1.3% (n = 340,000); also: % is scaled to controls: 0 for no effect and ±100 for the full control effect
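Enzyme-only controls used 10 nM Pol beta; buffer lacking enzyme served as negative control. Compound preincubated 15 min, then 50 nM substrate added; 0 and 10 min reads at room temperature.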
POLH inh – inhibitors of human DNA polymerase eta. Q9Y253. recombinant Pol eta, fluorescent DNA replication assay. Potency, µM (series often up to 114 µM), without a hit: at the top dose activity change, negative = inhibition, usual class: inhibitors. actives 1.2% (n = 390,000). AID 588591; also: % is scaled to controls: 0 for no effect and ±100 for the full control effect
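Fluorescent replication assay: 50 nM final substrate added after a 15 min room-temperature compound preincubation with 10 nM enzyme. Signal taken at 0 min and again at 10 min.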
POLK inh – inhibitors of human DNA polymerase kappa; purified Pol kappa, fluorescent DNA synthesis assay, 10 min; Potency, µM (doses to about 107 µM), without a hit: at the highest dose activity, negative = inhibition, hits mostly inhibitors; actives 0.53% (n = 400,000); also: % is scaled to controls: 0 for no effect and ±100 for the full control effect
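Kinetic fluorescence screen: compound preincubated 15 min RT with 10 nM enzyme; 50 nM substrate (final) initiates; reads at 0/10 min.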
WRN helicase inh-1 – inhibitors of human WRN helicase; Q14191; WRN helicase unwinding, fluorescent forked duplex, kinetic; Potency, µM (doses to about 114 µM), for inactives: at the highest dose activity change, negative = inhibition, hits mostly inhibitors; actives 0.46% (n = 360,000); AID 651768; also: % is scaled to controls: 0 for no effect and ±100 for the full control effect; nearly all actives have a fitted effect of over 55% in size
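Enzyme (20 nM final) and test compound sit together 15 min at room temperature before substrate addition. Substrate is a single-forked duplex oligonucleotide (100 nM) labelled with fluorophore and quencher, with 2 mM ATP; helicase unwinding raises red fluorescence, read kinetically.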
Pol iota inh – inhibitors of human DNA polymerase iota; Q9UNA4; Pol iota fluorescent replication assay, 10 min; Potency, µM (top dose mostly 115 µM), for inactives: at the top dose activity, negative = inhibition, most hits filed as inhibitors; actives 1% (n = 390,000)
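Pol iota at 10 nM preincubated 15 min with compounds at room temperature; reaction started with fluorescent substrate, 50 nM final. Fluorescence read kinetically at 0 and 10 min; buffer-only wells as negative control.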
WRN helicase inh-2 – confirmation of human WRN helicase inhibitors; WRN helicase DNA unwinding, fluorescence kinetic; actives 63% (n = 610); Potency, µM (doses to about 57.1 µM), for inactives: top-dose activity, negative = inhibition, actives largely listed as inhibitors; AID 720497; shares compounds with WRN helicase inh-1; also: nearly all actives have a fitted effect of over 65% in size
TO DNA binding – counter-screen for WRN helicase inhibitors: DNA binding; AID 720499; shares compounds with WRN helicase inh-1; thiazole orange DNA binding displacement, fluorescence; Potency, µM (top dose mostly 57.1 µM), for inactives: top-dose activity change, negative = inhibition, actives largely listed as inhibitors; actives 10% (n = 610);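 also: drop in dye fluorescence marks compound binding to DNA; % is scaled to controls: 0 for no effect and ±100 for the full control effect; nearly all actives have a fitted effect of over 60% in size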
BLM helicase inh – blocks human BLM helicase in WRN counterscreen; Potency, µM (titrated, usually from 57.1 µM), without a hit: at the top dose activity change, negative = inhibition, hits mostly inhibitors; actives 60% (n = 610); shares compounds with WRN helicase inh-1; Recombinant BLM helicase DNA unwinding, red fluorescence; also: nearly all actives have a fitted effect of over 60% in size
The depositor's hits bear a star; i = inactive; ? = inconclusive; nt = no result shown; [ ] = remark or other dose. Shown are actives, neighbours in structure and some others; about 2.3% of the full set was active somewhere. Calls follow the shape of the dose curve; as a rule, active = well fitted curve in the direction sought with a large enough effect; inconclusive = small, poorly fitted or top-dose-only effect, or another doubt; inactive = no such curve, though single readings can be large; an effect the other way counts as inactive or inconclusive. Potency is read from the fitted curve at half-maximal effect.

SMILES	POLB inh	POLH inh	POLK inh	WRN helicase inh-1	Pol iota inh	WRN helicase inh-2	TO DNA binding	BLM helicase inh
Cc1oc2ncn(CC(C)C)c(=O)c2c1C(=O)NC(C)c1ccccc1 (centres undefined)	0%	-8%	-10%	nt	2%	nt	nt	nt
Cc1ccccc1OCC(=O)NCC(=O)OCc1cccc2ccccc12	nt	nt	-6%	nt	30%	nt	nt	nt
C[C@@H]1NC(=O)N[C@@H]1CCCCCC(=O)O	nt	?	2%	?	30%	?	-1%	?
C=CCn1c(SCC(=O)O)nnc1-c1ccc(C(C)(C)C)cc1	1%	?	-3%	9%	5%	nt	nt	nt
COc1ccc(SCCN2CCN(CCc3ccccc3)CCC2=O)cc1	nt	nt	16%	nt	?	nt	nt	nt
Cc1ccc2nc(CCl)[n+]([O-])c(-c3ccccc3)c2c1	19%	-10%	-6%	79µM*	-16%	-1%	-2%	-11%
COc1ccccc1NC(=O)CCC(=O)Nc1ccccc1OC	1%	-10%	-13%	5%	10%	nt	nt	nt
O=C(O)c1ccccc1-c1ccc(/C=C/c2cc(C(F)(F)F)[nH]c(=O)n2)o1	?	50µM*	?	79µM*	?	24µM*	i	-17%
COC(=O)c1sc(-c2ccccc2)cc1NC(=O)Nc1ccc(F)cc1	1%	-6%	?	nt	?	nt	nt	nt
CC1=C([N+](=O)[O-])C(c2ccc3c(c2)OCO3)N(C)C(=O)N1C (centres undefined)	-1%	-15%	-14%	?	28%	-6%	-1%	-13%
CC(=O)NC1C(=O)N(CCN2CCOCC2)c2ccc(Cl)cc21 (centres undefined)	35%	?	-16%	22µM*	?	-10%	-12%	-30%
O=C(Nc1ccc(NC(=O)c2cccs2)cc1)c1ccc(Br)o1	?	?	-34%	?	?	?	-9%	9.6µM*
Cc1ccc(C2=NN(CC(=O)NCCCN(CC(C)C)CC(C)C)C(=O)CC2)cc1	0%	-7%	-4%[60.1 µM]	nt	47%	nt	nt	nt
COc1cc(N=Nc2cccc(S(N)(=O)=O)c2)c2ccccc2c1N	?	?	-26%	?	?	?	?	?
COc1ccc(C2CC(=O)c3cnc(NC(=O)c4ccco4)nc3C2)cc1 (centres undefined)	-6%	1%	-4%	-18%	24%	nt	nt	nt
O=S(c1ccccc1)c1ccc2nnnn2n1 (centres undefined)	nt	nt	3%[60.1 µM]	nt	nt	nt	nt	nt
Cc1cc(C)n2[nH]c(=O)c(N=Nc3cccc(Cl)c3)c2n1	39%	-6%	-2%	-5%	-1%	nt	nt	nt
COc1cc2c(C#N)c(N3CCN(C)CC3)nc(N)c2c(N)n1	-6%	nt	nt	nt	nt	nt	nt	nt
COc1ccc(C(=O)NCC(c2ccc(N(C)C)cc2)N2CCc3ccccc32)cc1 (centres undefined)	5%	-20%	-9%[60.1 µM]	nt	21%	nt	nt	nt
Cc1onc(-c2ccccc2)c1C(=O)Nc1ccc(S(=O)(=O)Nc2nccs2)cc1	24%	-6%	6%	-3%	4%	nt	nt	nt

Screens (PubChem)
